Test results from PubChem BioAssay AID540336 (Broad Institute, 2011).
Values joined by “and” are separate entries in the source; they are usually repeats but may differ in a detail not shown here. Equal values may be shown once. The whole screen tested about 330,000 compounds, of which about 520 (0.16%) were called active.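 The calls were made as follows: active = inhibition of at least 50% in every replicate; inconclusive = best replicate reaches 50% inhibition but some replicates fall short; inactive = the rest.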 The list comes from a sample in which actives are over-represented; it also holds similar structures and randomly drawn compounds. More than one record can exist for a structure, and the calls need not agree.

Each molecule was assayed against Histone acetyltransferase RTT109 (Candida albicans (strain SC5314 / ATCC MYA-2876)) (UniProt Q5AAJ8) (assay: Rtt109-Vps75 histone acetyltransferase blockade – biochemical, ThioGlo CoA-SH fluorescence, plate reader, primary screen (AID 540336)). Details: purified Rtt109/Vps75, ThioGlo CoA-SH fluorescence, 4 h; at 34.9 µM; stronger effect = higher value.
Chain of Histone acetyltransferase RTT109 (Candida albicans (strain SC5314 / ATCC MYA-2876)) (Q5AAJ8 whole entry, looked up): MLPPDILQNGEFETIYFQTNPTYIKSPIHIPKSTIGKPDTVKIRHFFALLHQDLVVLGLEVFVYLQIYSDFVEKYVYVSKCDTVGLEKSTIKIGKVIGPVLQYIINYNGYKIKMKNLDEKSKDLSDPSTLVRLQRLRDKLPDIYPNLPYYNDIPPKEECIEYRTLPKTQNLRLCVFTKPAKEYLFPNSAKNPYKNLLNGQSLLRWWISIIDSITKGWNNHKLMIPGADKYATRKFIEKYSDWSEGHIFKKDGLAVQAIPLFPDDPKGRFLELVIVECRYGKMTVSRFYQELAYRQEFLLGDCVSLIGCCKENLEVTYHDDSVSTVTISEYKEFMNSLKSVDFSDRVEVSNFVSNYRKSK
With `COc1cc2c(cc1OC)C(C(C)C)=NC(C)(C)C2` the inhibition was -260% (inactive).
For `C=CCNC(=O)C1CC2c3ccccc3C1c1ccccc12` (centres undefined), the inhibition was 50.9% (active).
For `COc1cc(/C=C/C(=O)OCC(=O)NC2CC2)cc(OC)c1OC`, the inhibition was 10.9% (inactive).
For `CC(=O)OCC(=O)C1(O)CCC2C3CC(C)C4=CC(=O)CCC4(C)C3C(O)CC21C` (centres undefined), the inhibition was -0.0615% (inactive).
For `COC(=O)c1ccc(CNC(=O)Cn2cc(C)c(=O)[nH]c2=O)cc1`, the inhibition was -6.85% (inactive).
`CC(C)(C)S(=O)(=O)N1Cc2cc(CO)cc(CCO)c2[C@H]1CCO` was tested, and the inhibition was -3.04% (inactive).
In the case of `Cc1ccccc1Nc1nc(-c2cccnc2)cs1`, the inhibition is reported as -4.39% (inactive).
In the case of `O=C(Nc1ccc(S(=O)(=O)N2CCOCC2)cc1)C1CCN(S(=O)(=O)c2ccc(Cl)cc2)CC1`, the inhibition is reported as 1.41% (inactive).
For `OCC1(CO)CC2(C1)CC(CO)(CO)C2`, the inhibition was -0.212% (inactive).
For `COc1cc(/C=C/c2ccc(/C=C/c3cc(OC)c(OC)c(OC)c3)cc2)cc(OC)c1OC`, the inhibition was 1.49% (inactive).
With `Cc1cccc(CC2(O)C(=O)Nc3ccccc32)n1` (centres undefined) the inhibition was -2.36% (inactive).
In the case of `Cc1cc(C)c2c(NC(=O)C3CC3)nn(C)c2n1`, the inhibition is reported as -4.52% (inactive).
For `CCCCN1CC(CO)Oc2cccc(F)c2S1(=O)=O` (centres undefined), the inhibition was -0.514% (inactive).
For `CC1CCN(CC(O)COc2ccc(C(=O)c3ccccc3)cc2)CC1` (centres undefined), the inhibition was 0.839% (inactive).
With `Cc1cccc(-n2c(=O)c3c(C)c(C)sc3n(CC(N)=O)c2=O)c1` the inhibition was -1.94% (inactive).
`COc1ccc(/C=C2\SC(=O)N(CCC(=O)NC3CCS(=O)(=O)C3)C2=O)cc1` (centres undefined) was tested, and the inhibition was 11.3% (inactive).
For `CCCCNC1(C#N)CCN(Cc2ccccc2)CC1`, the inhibition was 0.637% (inactive).
`CCC1([N+](=O)[O-])COC(c2ccc(C)cc2)OC1` (centres undefined) was tested, and the inhibition was -3.32% (inactive).
`COc1cccc2oc(CCc3ccccc3)cc(=O)c12` was tested, and the inhibition was -16.8% (inactive).
In the case of `O=C(c1cccnc1)N(Cc1ccccc1)C(=O)c1cccnc1`, the inhibition is reported as 7.15% (inactive).
With `COc1cccc(C=CC(=O)C=CC=Cc2ccccc2)c1` the inhibition was -4.82% (inactive).
In the case of `CNC(=O)NC(=O)C(C)N1CCN(C/C=C/c2ccccc2)CC1` (centres undefined), the inhibition is reported as -0.128% (inactive).
With `O=C1/C(=C\c2ccc([N+](=O)[O-])cc2)CS(=O)(=O)C/C1=C/c1ccc([N+](=O)[O-])cc1` the inhibition was -5.87% (inactive).
With `Oc1c(Cl)cc(Cl)c(Cl)c1Cc1c(O)c(Cl)cc(Cl)c1Cl` the inhibition was 70.6% (active).
`CCCCN(C(=O)CSCc1ccc(C)cc1)c1c(N)n(Cc2ccccc2)c(=O)[nH]c1=O` was tested, and the inhibition was -4.15% (inactive).
For `Cc1ccc(S(=O)(=O)N2CCC(C(=O)N3CCCCCCC3)CC2)cc1`, the inhibition was 1.29% (inactive).
In the case of `O=[N+]([O-])c1ccc(COc2ccccc2CN2CCOCC2)cc1`, the inhibition is reported as 9.55% (inactive).
In the case of `O=C(COc1ccccc1)Nc1ccc(C(=O)N2CCCC2)cc1`, the inhibition is reported as 28.7% (inactive).
`CC(C)=CCc1ccc(O)c(=O)cc1C(C)C` was tested, and the inhibition was 6.99% (inactive).
`CC1(C)N=C(N)NC(Nc2ccc(Cl)cc2)=N1` was tested, and the inhibition was -1.08% (inactive).
In the case of `Cn1c(=O)[nH]c2c(c(C(=O)O)nn2C)c1=O`, the inhibition is reported as 7.13% (inactive).
In the case of `CCc1c(Nc2ccccc2C)nc(N)[nH]c1=O`, the inhibition is reported as -5.27% (inactive).
For `Cc1ccc(SC(CC(=O)c2ccc(C(C)(C)C)cc2)C(=O)O)cc1` (centres undefined), the inhibition was 142% (active).
`O=C(NC(Cc1ccccc1)C(=O)N1CCCC(C(F)(F)F)C1)c1ccccc1` (centres undefined) was tested, and the inhibition was 8.65% (inactive).
In the case of `Cc1cccc(-n2c(SCC(N)=O)nc3c(c2=O)C2(CCCCC2)Cc2ccccc2-3)c1`, the inhibition is reported as 53.5% (active).
For `CC(C)c1ccc(C=NNc2ccc([N+](=O)[O-])cn2)cc1`, the inhibition was 4.1% (inactive).
`COC(=O)c1c(NC(=O)CSc2nncs2)sc2c1CCCCC2` was tested, and the inhibition was -2.31% (inactive).
`O=C1OCC2=C1C(c1ccc(Cl)cc1)c1cc3c(cc1O2)OCO3` (centres undefined) was tested, and the inhibition was 8.44% (inactive).
`O=C(OCCOc1ccccc1F)c1cc(S(=O)(=O)N2CCOCC2)ccc1F` was tested, and the inhibition was -4.81% (inactive).
`COc1cc2c(cc1OC)C(Nc1ccc(S(N)(=O)=O)cc1)=NC(C)(C)C2` was tested, and the inhibition was -0.292% (inactive).
With `O=C(CCCN1C(=O)/C(=C/c2cccs2)SC1=S)Nc1ccc(O)cc1` the inhibition was 3.39% (inactive).
`CCN(CC)CCOc1ccc2c(c1)C(=NNC(=O)c1ccccn1)c1cc(OCCN(CC)CC)ccc1-2` was tested, and the inhibition was 72.5% (active).
For `CC(C)(C)C(=O)Nc1cccc(-c2ccc[nH]2)n1`, the inhibition was -1.5% (inactive).
`Cc1c(CCOC(=O)c2cc([N+](=O)[O-])ccc2Cl)sc[n+]1CCCCS(=O)(=O)[O-]` was tested, and the inhibition was 12.5% (inactive).
`O=c1[nH]c2ccccc2n2c(-c3ccccc3)nnc12` was tested, and the inhibition was 127% (active).
With `O=C1CC(C(=O)O)NC(=S)N1` (centres undefined) the inhibition was -12.1% (inactive).
`COc1ccccc1NC(=O)/C=C/C(N)=O` was tested, and the inhibition was 121% (active).
In the case of `Cc1c(CCOC(=O)CC23CC4CC(CC(C)(C4)C2)C3)sc[n+]1Cc1ccc([N+](=O)[O-])cc1`, the inhibition is reported as 64.3% (active) and -8% (inactive).
With `N#Cc1c(NC(=O)C2CC(Cl)=CCC2C(=O)O)sc2c1CCCCC2` (centres undefined) the inhibition was -0.566% (inactive).
With `O=C(Nc1ccccc1Cl)O/N=C(/c1ccccc1)c1ccccn1` the inhibition was -0.825% (inactive).
For `COc1ccc(N(C(=O)c2cccnc2)S(=O)(=O)c2ccc(OC)c(OC)c2)cc1`, the inhibition was -7.79% (inactive).
In the case of `CN(C)/C=C(/C(=O)c1ccccc1)S(=O)(=O)c1ccc(Cl)cc1`, the inhibition is reported as 0.945% (inactive).
In the case of `CCC(=O)N(CCc1ccccc1)Cc1cc2cc(C)ccc2[nH]c1=O`, the inhibition is reported as 54.1% (active).
`Oc1cccc(CCc2ccccn2)c1` was tested, and the inhibition was -14.8% (inactive).
In the case of `COc1ccc2c(c1)c(=Cc1ccc(N(C)C)cc1)c1cc(-c3ccccc3)[n+](C)n12`, the inhibition is reported as 14.8% (inactive).
In the case of `COc1ccc(Cl)cc1C=CC=NNC(=O)c1ccncc1`, the inhibition is reported as -2.75% (inactive).
With `COc1cccc2sc(N(CCCN(C)C)C(=O)C(c3ccccc3)c3ccccc3)nc12` the inhibition was -2% (inactive).
With `Cc1cccc(C2c3c(n(C)c(=O)n(C)c3=O)N=C3c4ccccc4C(=O)C32)c1` (centres undefined) the inhibition was 29.8% (inactive).
For `Cc1cccc2sc(N(CCCN(C)C)C(=O)CCS(=O)(=O)c3ccccc3)nc12`, the inhibition was 30.9% (inactive).
`COc1ccc(CCNC(=O)CSc2nc(-c3ccc(OC)c(OC)c3)ccc2C#N)cc1` was tested, and the inhibition was 0.0988% (inactive).
In the case of `O=C1CC(c2ccccc2)C(c2ccccc2)=NN1` (centres undefined), the inhibition is reported as 6.56% (inactive).
In the case of `CCCCN(C(=O)c1cccc(N2C(=O)c3ccccc3C2=O)c1)c1c(N)n(CCCC)c(=O)[nH]c1=O`, the inhibition is reported as 6% (inactive).
With `O=C(NCCCN1CCN(c2ccccc2F)CC1)C1CCC(=O)N1C1CCCCC1` (centres undefined) the inhibition was 58.1% (active).
With `C/C(=N\NC(=O)Cc1ccc(Cl)cc1)c1ccccn1` the inhibition was 1.88% (inactive).
In the case of `O=C(c1cccnc1)N(c1cc2sc(=O)oc2c2ccccc12)S(=O)(=O)c1ccccc1`, the inhibition is reported as 101% (active).
In the case of `CC12CCCCC1=CC(=O)CC2` (centres undefined), the inhibition is reported as -10.3% (inactive).
`NC(=O)c1ncn([C@@H]2O[C@H](CN=C3NS(=O)(=O)c4ccccc43)[C@@H](O)[C@H]2O)n1` was tested, and the inhibition was -1.34% (inactive).
For `COC(=O)/C=C\C(=O)Nc1cccc([N+](=O)[O-])c1`, the inhibition was 68.2% (active).
`COc1ccccc1N(CC(=O)Nc1c(C)n(C)n(-c2ccccc2)c1=O)S(=O)(=O)c1ccccc1` was tested, and the inhibition was 33.3% (inactive).
With `Cc1ccc2c(O)c(Cc3ccccc3)c(=O)[nH]c2n1` the inhibition was 3.15% (inactive).
In the case of `O=C(OCCOc1ccccc1Cl)c1cc(S(=O)(=O)N2CCCCC2)ccc1N1CCOCC1`, the inhibition is reported as 2.25% (inactive).
For `CC(=O)Nc1ccc(NC(=O)COc2ccccc2C(=O)Nc2cccc(Cl)c2Cl)cc1`, the inhibition was -5.99% (inactive).
In the case of `COc1ccc(CNC(=O)COC(=O)C2=Cc3ccccc3OC2)cc1`, the inhibition is reported as 7.22% (inactive).
With `CC/C(=C(/c1ccccc1)c1ccc(OCC[N+](C)(C)C)cc1)c1ccccc1` the inhibition was -16.1% (inactive).
`O=C(Nc1ccc2c(c1)OCCO2)C1CCCC1` was tested, and the inhibition was -1.87% (inactive).
With `CCOC(=O)CCC(NC(=O)c1ccc(CNc2nc3cc(C(F)(F)F)ccc3nc2C(=O)OCC)cc1)C(=O)OCC` (centres undefined) the inhibition was 9.24% (inactive).
`Cc1cc2c(cc1C)NC1(C[C@H]3CCC(=O)N4CC[C@@H](C1)[C@@H]34)C(=NC(C)(C)CC(C)(C)C)N2` (some centres undefined) was tested, and the inhibition was -1.37% (inactive).
For `O=[N+]([O-])c1ccc(N=NNc2ccc([N+](=O)[O-])cc2)cc1`, the inhibition was 2.16% (inactive).
`Cc1cccc(N2CCN(c3ccc(NC(=O)/C=C\C(=O)O)cc3)CC2)c1` was tested, and the inhibition was 3.01% (inactive).
With `COc1cccc(-c2ccc(C#N)c(SCC(=O)NCCc3ccc(Cl)cc3)n2)c1` the inhibition was 58.6% (active).
For `C=CCNC(=O)C1CC=CCC1C(=O)O` (centres undefined), the inhibition was -1.04% (inactive).
`CCN1CCC(O)(/C=C/c2ccc(C)cc2)C(C(=O)/C=C/c2ccc(C)cc2)C1` (centres undefined) was tested, and the inhibition was 3.59% (inactive).
For `NC(=S)NN=C1CCCC(C(F)(F)F)C1` (centres undefined), the inhibition was 6.12% (inactive).
For `CCCCc1nnc(NC(=O)CSc2nc(C)cc(=O)[nH]2)s1`, the inhibition was -0.892% (inactive).
In the case of `O=C(NCCCN1CCCCCC1)C1CC(=O)N(C2CCCC2)C1` (centres undefined), the inhibition is reported as 32.5% (inactive).
For `COC(=O)C1CC2=C(CC(C)(C)CC2=O)N(c2ccccc2)C1=O` (centres undefined), the inhibition was -0.664% (inactive).
For `Cc1ccc(C(=O)O)c(NC=O)c1OCc1ccccc1`, the inhibition was 2.64% (inactive).
In the case of `NNc1cccc(C=Cc2ccccc2)cc1=O`, the inhibition is reported as 9.21% (inactive).
`CC(=O)OC1CCC2(C)C(=CCC3C4CC(=O)N(O)C(=O)C4(C)CCC32)C1` (centres undefined) was tested, and the inhibition was 1.39% (inactive).
